Reference: PubChem BioAssay (NCI)
About 79,000 compounds went through this panel and 15% of them were active in at least one assay; those are over-represented in the sample as a whole. Calls of active or inactive are those of the source. Cut-off read from the data, not from the text of the source: active = growth inhibition above about 70%; inactive = the rest.

Test: NCI Yeast Anticancer Drug Screen. Data for the rad14 strain (AID 159);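 note: 0% = growth of vehicle-treated control cultures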
Conditions: S. cerevisiae rad14 strain growth inhibition, hits give high values
Experimental: Growth inhibition of yeast strains with defined genetic alterations is measured as a screen for potential anti-cancer activity. Selected strains with alterations in DNA damage repair or cell cycle control were exposed to compounds and growth inhibition was measured relative to vehicle treated controls. The strain used in this assay is rad14

Measured: growth inhibition

COC(=O)C1=C(C(=O)OC)CC(n2nnc(C(=O)OC)c2C(=O)OC)=CC1
inactive: at 1.2 µM 0% | at 3.7 µM 3% | at 11.0 µM 4% | at 33.0 µM 3% | at 100.0 µM 1%

C1=CCN([B-](c2ccccc2)[C+]2CCCCC2)C=C1
inactive: at 1.2 µM -1% | at 3.7 µM -2% | at 11.0 µM 1% | at 33.0 µM 28%
active: at 100.0 µM 99%

COc1ccc(C(=O)/C=C\c2ccc(Cl)c(Cl)c2)cc1
inactive: at 1.2 µM -19% | at 3.7 µM -20% | at 11.0 µM -30% | at 33.0 µM -17% | at 100.0 µM 42%

CCN1CCC(O)(c2ccc(Oc3ccc(Cl)cc3)cc2)C(C(=O)c2ccc(Oc3ccc(Cl)cc3)cc2)C1 (stereo not given)
inactive: at 1.2 µM -4% | at 3.7 µM 16% | at 11.0 µM 11% | at 33.0 µM 21% | at 100.0 µM 45%

O=C(Nc1cccs1)c1ccccc1
active: at 100.0 µM 80%
inactive: at 1.2 µM 0% | at 3.7 µM -3% | at 11.0 µM 0% | at 33.0 µM 23%

CCC(/C=C/c1ccccc1)=N\Nc1ccc(Cl)c(Cl)c1
active: at 100.0 µM 94%
inactive: at 1.2 µM 2% | at 3.7 µM 0% | at 11.0 µM -6% | at 33.0 µM 10%

COc1ccc(C(C)c2cc3c(cc2OC(C)O)OCO3)cc1 (stereo not given)
inactive: at 1.2 µM -1% | at 3.7 µM -2% | at 11.0 µM -1% | at 33.0 µM 4% | at 100.0 µM 69%

Cc1oc2ccccc2c(=O)c1Cn1nnc2ccccc21
inactive: at 1.2 µM -1% | at 3.7 µM -1% | at 11.0 µM 1% | at 33.0 µM 8% | at 100.0 µM 36%
